Our source for the outcome and activity change, negative = cytotoxicity values is PubChem BioAssay (Tox21).

Inconclusive results are not listed. The source made the active and inactive calls. The call rests on the fitted dose curve; in most records, active means well fitted cell-killing curve with a large enough effect in the repeat runs; inconclusive means weak or mixed curves, or effect the other way; inactive means no such curve, though single readings can be large or run the other way.
On the % scale 0 is the no-effect control and ±100 the full control effect.

The experiment can be described thus: qHTS assay to identify small molecule antagonists of the peroxisome proliferator-activated receptor gamma (PPARg) signaling pathway - cell viability counter screen (AID 743194). Further: nearly all actives have a fitted effect of over 55% in size. Particulars: PPARg-bla HEK293H viability, CellTiter-Glo luminescence, 17 h, co-treated with 50 nM rosiglitazone; series mostly up to 62.6 µM. An excerpt: U.S. Tox21 Program National Center for Advancing Translational Sciences [NCATS] NIH Chemical Genomics Center [NCGC] U.S. Environmental Protection Agency [EPA] National Institutes of Environmental Health Sciences [NIEHS] National Toxicology Program [NTP] U.S. Food and Drug Administration [FDA] Tox21 Assay Overview: The peroxisome proliferator-activated receptors (PPARs) are lipid-activated transcription factors of the nuclear receptor superfamily with three distinct subtypes namely PPAR alpha, PPAR delta (also called PPAR beta) and PPAR gamma (PPARg). All these subtypes heterodimerize with Retinoid X receptor (RXR) and these heterodimers regulate transcription of various genes. PPAR-gamma receptor (glitazone receptor) is involved in the regulation of glucose and lipid metabolism. To identify the compounds that activate PPAR-gamma signaling, GeneBLAzer PPAR gamma UAS-bla HEK293H cell line (Invitrogen, Carlsbad, CA, USA) containing a beta-lactamase reporter gene under the control of an Upstream Activator Sequence (UAS) was used to screen the Tox21 compound library. The cytotoxicity of the Tox21 compound library against the PPARg-bla cell line was tested in parallel by measuring the cell viability using CellTiter-Glo assay in the same wells.
Tox21 Assay Protocol Summary: PPARg-bla cells were dispensed at 3000 cells/5uL/well in 1536-well black wall/clear bottom plates using a Multidrop Combi (Thermo Fisher Scientific, Waltham, MA) dispenser. After the assay plates were incubated at 37 C and 5% CO2 for 5 h, 23 nL of compounds dissolved in DMSO, positive controls or DMSO only was transferred to the assay plate by a Pintool station (Kalypsys, San Diego, CA), followed by addition of 1ul Rosiglitazone (50 nM, final concentration in the wells). The assay plates were incubated at 37 C for 17 h, and then 1 uL of LiveBLAzerTM B/G FRET substrate was added using a Bioraptr Flying Reagent Dispenser (FRD) workstation (Beckman Coulter, Indianapolis, IN, USA). The assay plates were incubated at room temperature for 1 h and fluorescence intensity was measured by an Envision plate reader (PerkinElmer, Shelton, CT). For cell viability readout that measures cytotoxicity, 4 ul/well of CellTiter-Glo reagent was added into the assay plates using a Flying Reagent Dispenser. After 30 min incubation at room temperature, the luminescence intensity in the plates was measured using a ViewLux plate reader (PerkinElmer).
A general note: In qHTS, concentration-response curves come from the screen itself.
As for `COc1ccc(OC)c(Cl)c1`, the outcome was inactive.

`C[C@H](CCC(=O)O)[C@H]1CC[C@H]2[C@@H]3C(=O)C[C@@H]4CC(=O)CC[C@]4(C)[C@H]3CC(=O)[C@]12C`: the outcome was inactive.

As for `CCOCCOCCOCC`, the result was inactive.

In the case of `O=S(O)(O)=S`, the activity change, negative = cytotoxicity was -0.949% [at 5.95 µM] (inactive).

Regarding `C=C(C)C(=O)OCCOP(=O)(O)OCCOC(=O)C(=C)C`, the outcome was inactive.

In the case of `CCCCN`, the outcome was inactive.

As for `CC(=O)OC(C)OC(=O)C(C)c1ccc(-c2ccccc2)c(F)c1` (stereo not given), the result was inactive.

Regarding `CCCC/C=C/C=C\C=O`, the result was inactive.

As to `O=C(CCN1CCN(CCO)CC1)N1c2ccccc2Sc2ccc(C(F)(F)F)cc21`, the outcome was inactive.

Consider `O=Cc1ccc(Cl)c(Cl)c1`, for which the outcome was inactive.

With `NS(=O)(=O)c1ccc(NC(=O)CCC(=O)O)cc1`, the outcome was inactive.

Regarding `CCCCCCCCSCC`, the result was inactive.

With `CC(=O)Nc1cccc(C)c1`, the result was inactive.

For `C=C(C)C(=O)OCCN(CC)CC`, the outcome was inactive.

In the case of `CNS(=O)(=O)CCc1ccc2[nH]cc(C3CCN(C)CC3)c2c1`, the result was inactive.

As for `CCCCCOC(=O)CCC`, the outcome was inactive.

As to `Cc1ccc(C=O)cc1C`, the result was inactive.

As for `COCCc1ccc(OCC2CO2)cc1` (stereo not given), the result was inactive.

With `CC(=O)NCc1c(I)c(NC(C)=O)c(I)c(C(=O)O)c1I`, the result was inactive.

Turning to `Cc1cc(C(C)(C)C)c(O)c(C)c1CC1=NCCN1`, the outcome was inactive.

`Cc1cc(NC(=O)C2=C(O)c3ccccc3S(=O)(=O)N2C)no1`: the outcome was inactive.

As to `OCCC(F)(F)C(F)(F)C(F)(F)C(F)(F)C(F)(F)C(F)(F)C(F)(F)C(F)(F)F`, the outcome was inactive.

Take `CCCCOC(=O)c1ccccc1`: the result was inactive.

With `Nc1ccc([N+](=O)[O-])c(N)c1`, the result was inactive.

Take `CCC(C)NC(N)=O` (stereo not given): the result was inactive.

Consider `CC(C)N(c1ccccc1)C(C)C`, for which the outcome was inactive.

Consider `Nc1cccc(O)c1`, for which the outcome was inactive.

`CCCOC(OCCC)OCCC`: the outcome was inactive.

In the case of `CC(C)NCC(O)COc1cccc2[nH]ccc12` (stereo not given), the result was inactive.

With `CC(=O)c1ccc2c(c1)Cc1ccccc1-2`, the outcome was inactive.

On to `CNC(=O)[C@H]1O[C@@H](n2cnc3c(NCc4cc(Cl)ccc4OCc4cc(C)no4)ncnc32)[C@H](O)[C@@H]1N`, for which the outcome was inactive.

Turning to `CC(C)CC(=O)O`, the result was inactive.

Consider `CCOC(=O)c1ncn2c1CN(C)C(=O)c1cc(F)ccc1-2`, for which the result was inactive.

Turning to `O=C(O)c1ccc(Cl)cc1Cl`, the outcome was inactive.

Consider `CC(C)=CCOC(=O)c1ccccc1`, for which the result was inactive.

As for `O=S(=O)(O)c1ccc2cc(O)c(S(=O)(=O)O)cc2c1`, the result was inactive.

For `Cc1cccc2nccnc12`, the outcome was inactive.

For `Cc1cccc(OCC(O)CNC(C)(C)C)c1C` (stereo not given), the result was inactive.

Turning to `N#Cc1ccc(C(=O)O)cc1`, the outcome was inactive.

As for `C=Cc1ccccn1`, the result was inactive.
